Compound activity (PubChem)
L3MBTL1 inh: blocks human L3MBTL1; Q9Y468; AlphaScreen L3MBTL1–H3K9me1 peptide binding; Potency, µM (doses to about 57.1 µM), inactives show top-dose activity, negative = inhibition, actives largely listed as inhibitors; hit rate 0.66% among 230,000; AID 485360; note: % is set by controls: 0 for no effect and ±100 for the full control effect; nearly all actives have a fitted effect of over 60% in size
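L3MBTL1 50 nM + b-AHA-H3(1-15)K9me1 75 nM, 30 min RT; compound added, 30 min RT; streptavidin donor/Ni-chelate acceptor beads 10 ug/mL each final, 30 min RT dark; AlphaScreen read.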
G9a inh: G9a (human) methyltransferase inhibition | hit rate 8.8% among 350,000 | Q96KQ7 | G9a H3K9 monomethylation, AlphaScreen, 2 h | Potency, µM (titrated, usually from 102 µM), for the others: at the top dose activity, negative = inhibition, most hits filed as inhibitors; note: % is set by controls: 0 for no effect and ±100 for the full control effect; nearly all actives have a fitted effect of over 75% in size
Target sequence (Q96KQ7 913-1193 limits assumed): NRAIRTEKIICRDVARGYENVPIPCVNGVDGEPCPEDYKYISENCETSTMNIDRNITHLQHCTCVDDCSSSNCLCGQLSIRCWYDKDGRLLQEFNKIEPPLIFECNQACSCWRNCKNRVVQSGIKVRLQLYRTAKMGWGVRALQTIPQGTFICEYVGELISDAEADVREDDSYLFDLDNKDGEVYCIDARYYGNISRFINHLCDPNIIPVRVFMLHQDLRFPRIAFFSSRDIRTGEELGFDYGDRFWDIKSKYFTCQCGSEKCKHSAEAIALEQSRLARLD
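Quantitative HTS format: methyltransferase activity on a biotin-tagged H3K9 peptide is measured by AlphaScreen, using a rabbit anti-monomethyl-H3K9 antibody with streptavidin donor and anti-IgG acceptor beads. Final levels are 20 nM enzyme, 500 nM peptide, 20 uM SAM; 2 h RT.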
BAZ2B inh: BAZ2B (human) inhibition | AlphaScreen BAZ2B-H3K14Ac peptide displacement | AID 504333 | Q9UIF8 | hit rate 4.4% among 360,000 | Potency, µM (doses to about 114 µM), for the others: at the top dose activity change, negative = inhibition, usual class: inhibitors; note: % is set by controls: 0 for no effect and ±100 for the full control effect; nearly all actives have a fitted effect of over 60% in size
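Compounds, titrated to a top concentration of 110 uM, were incubated 30 min at room temperature with preformed BAZ2B/acetyl-K14 H3 peptide complex (50 nM each). Proximity signal was measured by AlphaScreen after 20 min with beads.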
JMJD2A Tudor: JMJD2A Tudor domain (human) inhibition | AlphaScreen JMJD2A-Tudor / H3K4me3 peptide binding | Potency, µM (highest dose often 114 µM), without a hit: at the highest dose activity change, negative = inhibition, actives largely listed as inhibitors | hit rate 4.4% among 390,000; note: % is set by controls: 0 for no effect and ±100 for the full control effect; nearly all actives have a fitted effect of over 50% in size
Sfp PPTase inh: Sfp phosphopantetheinyl transferase inhibition. Potency, µM, without a hit: largest response in the series, negative = inhibition, hits mostly inhibitors. Q9F4F7. Biochemical Sfp PPTase activity, qHTS. hit rate 3.5% among 310,000;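 note: the enzyme is Sfp with the accession as filed and its product quenches rhodamine fluorescence; 0% = enzyme reaction without inhibitor and -100% = no enzyme wells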
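With Hepes-Na pH 7.6 buffer containing 10 mM MgCl2, Sfp (15 nM) modified BHQ-2-YbbR (12.5 uM) using rhodamine-CoA (5 uM). Two reads 30 minutes apart at 525/598 nm yielded each well's rate.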
HP1b binding inh: blocks HP1-beta chromodomain binding to methylated histone tails. P83916. AlphaScreen HP1-beta / biotin-H3K9me3 peptide binding. Potency, µM (top dose mostly 114 µM), without a hit: top-dose activity change, negative = inhibition, usual class: inhibitors. hit rate 0.56% among 390,000. AID 540317; note: nearly all actives have a fitted effect of over 70% in size
Target sequence (P83916 whole entry, looked up): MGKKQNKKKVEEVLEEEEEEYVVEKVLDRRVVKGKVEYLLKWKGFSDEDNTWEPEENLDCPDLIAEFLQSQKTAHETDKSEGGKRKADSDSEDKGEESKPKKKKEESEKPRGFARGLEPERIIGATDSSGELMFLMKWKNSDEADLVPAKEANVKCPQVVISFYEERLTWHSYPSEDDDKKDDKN
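HP1-beta protein (50 nM final) preincubated 30 min at room temperature with biotinylated H3(1-18)K9me3 peptide (50 nM) in PBS pH 7.4, 0.01% Tween-20, then compound added for 30 min. AlphaScreen streptavidin donor/nickel chelate acceptor beads (10 ug/mL final), 30 min dark, luminescence read.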
Active calls of the source: *; ? = inconclusive; · = not tested or not shown; [ ] = remark or other dose. In the library only some 12% were active in any assay of this set; here they are far more common. Calls come from the whole dose curve; as a rule, active = well fitted curve in the direction sought with a large enough effect; inconclusive = small, poorly fitted or top-dose-only effect, or another doubt; inactive = no such curve, though single readings can be large; an effect the other way counts as inactive or inconclusive. Potency is the fitted concentration of half-maximal effect.

SMILES | L3MBTL1 inh | G9a inh | BAZ2B inh | JMJD2A Tudor | Sfp PPTase inh | HP1b binding inh
COc1ccc(CN2CCCC(CO)(Cc3ccc(F)cc3)C2)cc1C (stereo not given) | 4% | -1% | -1% | -13% | 22% | 19%
CC(C)(C)C(=O)Nc1nc(=S)ss1 | · | ? | -9% | -20% | 22µM* | -20%
CCN(CC)CCCNC(=O)c1ccc2c3n(nc2c1)-c1ccc(Cl)cc1CO3 | -9% | 18%[2.33 µM] | 8% | -29% | · | 15%
O=C(NNC(=S)Nc1ccccc1)c1cc(-c2cccnc2)nc2ccccc12 | · | 16µM* | -20% | -23% | 1% | -6%
CC(C)(Cc1cccc(CC(C)(C)C(=O)O)c1)C(=O)O | 3% | 14% | 3% | -12% | 21% | 62%
Cc1c(CC(=O)O)c(=O)oc2c(C)c(OCc3ccccc3Br)ccc12 | · | -10% | 50µM* | ? | 2% | 27%
CC(=O)c1ccc(Nc2nc3ccccc3nc2NS(=O)(=O)c2cccs2)cc1 | · | 3% | 9% | 13% | 31% | 30%[57 µM]
Cc1ccccc1CS(=O)(=O)Cc1ccc(C(=O)NC2CCCCC2)o1 | · | 24%[59 µM] | -5% | -7% | 7% | 11%
CC1(C)CC2CC(C)(CN2Cc2cccc([N+](=O)[O-])c2)C1 (stereo not given) | -4% | · | ? | 20µM* | ? | ?
N#Cc1nc(-c2ccco2)oc1N1CCc2ccccc2C1 | · | ? | 25µM* | ? | -9% | ?
O=C(Nc1ccc(Cl)cc1F)C1CCCN(C2=NS(=O)(=O)c3ccccc32)C1 (stereo not given) | 4% | 50µM* | 13% | -18% | · | 22%
CC1CCCN(C(=O)CN2CCN(C(=O)c3ccco3)CC2)C1 (stereo not given) | 0% | 25µM* | -6% | -3% | 4% | 34%
CC1(Cn2ccnn2)[C@H](C(=O)O)N2C(=O)C[C@H]2S1(=O)=O (stereo not given in full) | · | 22%[59 µM] | · | · | 4% | ·
O=C(N/N=C/c1ccc([N+](=O)[O-])cc1)c1cccc(N2CCCC2=O)c1 | · | ? | 79µM* | -10% | -1% | 11%
O=C(CCc1ccccc1)NNC(=O)COc1ccc([N+](=O)[O-])cc1 | · | 23% | -3% | 12% | 22% | 43%
COc1ccc(C(=O)CN2C(=O)c3ccccc3S2(=O)=O)cc1 | 4% | -3% | 1% | -6% | 19% | 28%
CC(=O)CSc1ncnc2sc3c(c12)CCC(C)C3 (stereo not given) | 10% | 40µM* | 6% | 23% | -21% | 51%
Cc1ccc(S(=O)(=O)c2cnc(-c3ccccc3)[nH]c2=O)cc1 | · | · | · | -6% | · | 17%
COc1ccc(N2CCN(C(=O)CN(c3ccccc3)S(=O)(=O)c3ccc(OC)cc3)CC2)cc1 | · | 10µM* | ? | 56µM* | -6% | ?
Oc1ccc2ccccc2c1/C=N/c1nccs1 | -21% | ? | ? | -13%[57.1 µM] | ? | -17%
C#CCOCCOCCOCCNc1nc(N2CCN(C(=O)CCCCCCCCCCNC(=O)[C@H](CCCCN)n3cc(CCO)nn3)CC2)nc(N2CCN(C(=O)CCCCCCCCCCNC(=O)[C@H](CCCN=C(N)N)n3cc(C[C@@H](C)CC)nn3)CC2)n1 | -5% | 24%[2.33 µM] | 50µM* | 45µM* | · | ?
Cc1cc(C)cc(N(CC(=O)NCc2ccco2)C(=O)CCC(=O)Nc2ccccn2)c1 | -4% | -14% | -10% | -14% | 3% | ?
CCOc1cc(CNc2cccc3[nH]c(C)nc23)ccc1OC | · | 50µM* | ? | ? | -11% | 11%
CC1(c2ccc3ccccc3c2)NC(=O)N(CC(=O)N2CCN(Cc3ccccc3)CC2)C1=O (stereo not given) | -6% | 25%[12.7 µM] | -36% | -27% | · | 41%
C/C=C(\C)C(=O)OC1CC(C)(C)C[C@H]2C3=CC[C@@H]4[C@@]5(C)CCC(O[C@@H]6O[C@@H](C(=O)O)[C@@H](O)C(O[C@@H]7OC[C@H](O)[C@@H](O)[C@@H]7O[C@@H]7OC(CO)C(O)[C@@H](O)[C@@H]7O)C6O[C@@H]6OC(CO)C(O)C(O)C6O)[C@@](C)(CO)[C@@H]5CC[C@]4(C)[C@]3(C)CC(O)[C@@]12CO (stereo not given in full) | -25% | · | · | 79µM* | · | 11%
O=C(O)c1ccccc1C(=O)NNc1ccc(F)cc1F | 0% | 50µM* | -12% | -24% | 1% | 22%
Cc1cc(C(F)(F)F)nc(SCCN2CCOCC2)c1C#N | 8% | 13µM* | 2% | -14% | -26% | 38%
